Test results from PubChem BioAssay (Tox21).
Inconclusive results are not listed. Values without a mark were called inactive. The source made the active and inactive calls. Calls follow the shape of the dose curve; as a rule, active = well fitted cell-killing curve with a large enough effect in the repeat runs; inconclusive = weak or mixed curves; inactive = no such curve, though single readings can be large or run the other way.

Assay: qHTS assay to identify small molecule agonists of the peroxisome proliferator-activated receptor delta (PPARd) signaling pathway - cell viability counter screen (AID 743211); also: nearly all actives have a fitted effect of over 55% in size
Conditions: PPARd-bla HEK293H viability, CellTiter-Glo luminescence, 17 h; series mostly up to 62.6 µM; activity change, negative = cytotoxicity: at the top concentration
Source text: U.S. Tox21 Program National Center for Advancing Translational Sciences [NCATS] NIH Chemical Genomics Center [NCGC] U.S. Environmental Protection Agency [EPA] National Institutes of Environmental Health Sciences [NIEHS] National Toxicology Program [NTP] U.S. Food and Drug Administration [FDA] Tox21 Assay Overview: The peroxisome proliferator-activated receptors (PPARs) are lipid-activated transcription factors of the nuclear receptor superfamily with three distinct subtypes namely PPAR alpha, PPAR delta (PPARd) and PPAR gamma. All these subtypes heterodimerizes with Retinoid X receptor (RXR) and have different physiological functions. […] To identify the compounds that activate PPAR-delta signaling, GeneBLAzer PPAR delta UAS-bla HEK293H cell line (Invitrogen, Carlsbad, CA, USA) containing a beta-lactamase reporter gene under the control of an Upstream Activator Sequence (UAS) was used to screen the Tox21 compound library. The cytotoxicity of the Tox21 compound library against the PPARd-bla cell line was tested in parallel by measuring the cell viability using CellTiter-Glo assay (Promega, Madison, WI) in the same wells.
Tox21 Assay Protocol Summary: PPARd-bla cells were dispensed at 3000 cells/6uL/well in 1536-well black wall/clear bottom plates using a Multidrop Combi (Thermo Fisher Scientific, Waltham, MA) dispenser. After the assay plates were incubated at 37 C and 5% CO2 for 5 h, 23 nL of compounds dissolved in DMSO, positive controls or DMSO only was transferred to the assay plate by a Pintool station (Kalypsys, San Diego, CA). The assay plates were incubated at 37C for 17 h. After 1 uL of LiveBLAzerTM B/G FRET substrate was added using a Bioraptr Flying Reagent Dispenser (FRD) workstation (Beckman Coulter, Indianapolis, IN, USA), the plates were incubated at room temperature for 2 h, and fluorescence intensity was measured by an Envision plate reader (PerkinElmer, Shelton, CT). For cell viability readout that measures cytotoxicity, 3 ul/well of CellTiter-Glo reagent was added into the assay plates using a Bioraptr FRD. After 30 min incubation at room temperature, the luminescence intensity in the plates was measured using a ViewLux plate reader (PerkinElmer).
% is scaled to controls: 0 for no effect and ±100 for the full control effect; potency is read from the fitted curve at half-maximal effect.

Going from `COC(=O)C1=C(C)NC(C)=C(C(=O)OC(C)(C)CN(C)CCC(c2ccccc2)c2ccccc2)C1c1cccc([N+](=O)[O-])c1` (stereo not given) to `CCN(CC)CCOC(=O)C(c1ccccc1)c1ccccc1`, the “activity change, negative = cytotoxicity” value rises from -25.2% to 0.77%.

First: CCCCCCCC/C=C/C(=O)O
Second: CCCCCCC(CO)CCCC (stereo not given)
The “activity change, negative = cytotoxicity” value of the first is lower: 3.48% for the first, 23.5% for the second.

Going from `CCCCCC` to `CCCCOC(=O)CCCCC(=O)OCCCC`, the “activity change, negative = cytotoxicity” value rises from 6.08% to 12.7%.

First: COc1cc(S(=O)(=O)Nc2ccccc2)c(OC)cc1N
Second: COc1ccc(C2C(=O)c3ccccc3C2=O)cc1
The “activity change, negative = cytotoxicity” value of the first is lower: -2.15% for the first, 4.76% for the second.

First: COC(CC(C)CCCC(C)(C)O)OC (stereo not given)
Second: COC(=O)CC(C(C)=O)C(=O)OC (stereo not given)
The “activity change, negative = cytotoxicity” value of the first is lower: -4.54% for the first, 0.245% for the second.

First: Cc1c[nH]c2ccccc12
Second: C/C(C=O)=C\c1ccccc1
The “activity change, negative = cytotoxicity” value of the first is lower: 8.87% for the first, 9.45% for the second.

First: O=C(NS(=O)(=O)/C=C/c1ccccc1)c1ccc(F)cc1Cl
Second: O=C(O)c1cccc(Oc2ccccc2)c1
The “activity change, negative = cytotoxicity” value of the first is lower: -10.1% for the first, 0.827% for the second.

First: C=C(C)C(=O)OCCC(F)(F)C(F)(F)C(F)(F)C(F)(F)C(F)(F)C(F)(F)F
Second: CC(=O)OCC(C)C
The “activity change, negative = cytotoxicity” value of the first is higher: 7.11% for the first, -2.95% for the second.

Compared with `CNCc1ccc(NC(=O)c2c[nH]c3c2C(=O)CCC3)cc1`, `O=C1NC(=O)c2cccc3cccc1c23` is higher in “activity change, negative = cytotoxicity” value: -6.13% for the first, 4.94% for the second.

Going from `COc1ccc(-c2cc(C(F)F)nn2-c2ccc(S(N)(=O)=O)cc2)cc1F` to `COc1cc(C(C)=O)ccc1OCCCN1CCC(c2noc3cc(F)ccc23)CC1`, the “activity change, negative = cytotoxicity” value falls from 4.53% to 2.75%.

Going from `CC1=CC[C@@]23C[C@@H]1C(C)(C)[C@@H]2CC[C@H]3C` to `CC(C)C1CCC(C(=O)N[C@H](Cc2ccccc2)C(=O)O)CC1` (stereo not given in full), the “activity change, negative = cytotoxicity” value rises from 0.0959% to 0.31%.

Going from `C[C@H](CS)C(=O)N1CCC[C@H]1C(=O)O` to `O=C(O)c1cc(Cl)cc(Cl)c1O`, the “activity change, negative = cytotoxicity” value falls from 4.13% to -0.272%.

Going from `O=[N+]([O-])c1ccc2ncccc2c1` to `Oc1ccc2c(c1)Cc1ccccc1-2`, the “activity change, negative = cytotoxicity” value falls from 8.34% to 1.26%.

First: O=P(O)(O)Oc1ccccc1
Second: CCc1ccc(C)cc1
The “activity change, negative = cytotoxicity” value of the first is lower: 4.83% for the first, 5.46% for the second.

Going from `CC[C@H]1OC(=O)[C@H](C)[C@@H](O[C@H]2C[C@@](C)(OC)[C@@H](O)[C@H](C)O2)[C@H](C)[C@@H](O[C@@H]2O[C@H](C)C[C@H](N(C)C)[C@H]2O)[C@](C)(O)C[C@@H](C)/C(=N\OCOCCOC)[C@H](C)[C@@H](O)[C@]1(C)O` to `O=C1[C@@H]2[C@H]3CC[C@H](C3)[C@@H]2C(=O)N1CCCCN1CCN(c2ncccn2)CC1`, the “activity change, negative = cytotoxicity” value falls from 1.85% to -3.53%.

In the case of `CC(CCc1ccc(O)cc1)NCCc1ccc(O)c(O)c1` (stereo not given), the “activity change, negative = cytotoxicity” value is reported as -1.26%.

For `O[C@@H](CNC[C@H](O)[C@H]1CCc2cc(F)ccc2O1)[C@@H]1CCc2cc(F)ccc2O1`, the Potency was 23.7 µM (active).
For `CNS(=O)(=O)c1cc(C(=O)N2CCC(CCN3C4CCC3CC(n3c(C)nc5ccccc53)C4)(c3cccc(F)c3)CC2)c(Cl)cc1F` (stereo not given), the Potency was 8.71 µM (active).

Going from `CCOC(=O)C(C)O` (stereo not given) to `CC(CO)(CO)C(=O)O`, the “activity change, negative = cytotoxicity” value falls from 6.56% [at 81.1 µM] to -4.28% [at 81.1 µM].

First: COC1CCC=CO1 (stereo not given)
Second: C1CCCCC1
The “activity change, negative = cytotoxicity” value of the first is lower: -1.39% [at 81.1 µM] for the first, 0.113% [at 81.1 µM] for the second.

In the case of `CC/C=C\C/C=C\C/C=C\CCCCCCCC(=O)OCC`, the “activity change, negative = cytotoxicity” value is reported as -4.51% [at 81.1 µM].

Compared with `FC(F)(F)C(F)(F)C(F)(F)C(F)(F)CCI`, `CCCCCCCCCCCCCCN(C)C` is lower in “activity change, negative = cytotoxicity” value: 5.45% [at 29.1 µM] for the first, -3.31% [at 29.1 µM] for the second.
